Assay results published in PubChem BioAssay AID411 (National Center for Advancing Translational Sciences (NCATS), 2006).
About 1,600 (2.2%) of roughly 72,000 compounds were called active. The entries come from a sample that favours actives as a whole. A number with no mark means an inactive call. The call rests on the fitted dose curve; in most records, active means well fitted inhibition curve with a large enough effect; inconclusive means small, poorly fitted or top-dose-only effect; inactive means flat fitted curve, though single readings scatter.

biological target: Luciferin 4-monooxygenase (Photinus pyralis) (UniProt P08659); experiment: qHTS Assay for Inhibitors of Firefly Luciferase; settings: purified firefly luciferase, luminescence, 8 min; series mostly up to 57.1 µM; activity change, negative = inhibition: at the top concentration; further: nearly all actives have a fitted effect of over 40% in size
Sequence (P08659 whole entry, looked up): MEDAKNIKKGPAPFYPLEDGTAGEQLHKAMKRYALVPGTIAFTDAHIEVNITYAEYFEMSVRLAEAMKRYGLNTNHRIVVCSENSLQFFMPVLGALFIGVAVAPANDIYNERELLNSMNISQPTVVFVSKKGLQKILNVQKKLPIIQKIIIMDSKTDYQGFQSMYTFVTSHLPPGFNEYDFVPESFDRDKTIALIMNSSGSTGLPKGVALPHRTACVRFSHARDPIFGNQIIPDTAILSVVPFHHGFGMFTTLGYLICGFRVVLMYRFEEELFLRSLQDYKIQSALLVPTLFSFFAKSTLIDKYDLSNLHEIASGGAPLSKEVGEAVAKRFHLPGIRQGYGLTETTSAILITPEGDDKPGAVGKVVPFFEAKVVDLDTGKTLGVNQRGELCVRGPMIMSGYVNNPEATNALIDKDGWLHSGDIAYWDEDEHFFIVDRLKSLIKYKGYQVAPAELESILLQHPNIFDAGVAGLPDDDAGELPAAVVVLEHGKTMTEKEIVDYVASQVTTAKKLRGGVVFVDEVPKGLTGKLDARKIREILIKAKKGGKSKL
How it was run: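 Inhibition of light generation by firefly luciferase from ATP and luciferin was profiled with concentration-response curves per sample, ATP held at 10 uM within the enzyme's linear range. Plates were read by luminescence after an 8-minute ambient incubation.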
On the % scale 0 is the no-effect control and ±100 the full control effect; potency means the concentration at half of the fitted maximal effect.

Q: Which “activity change, negative = inhibition” value does the source give for CCn1nnc(NC(=O)c2c(OC)cccc2OC)n1 here?
A: 1.07%

Q: O=C(OCCO)c1cc(Cl)c(C(=O)OCCO)cc1Cl was tested. Which “activity change, negative = inhibition” value did it give?
A: 2.17%

Q: With CCOc1ccc(C(=O)Nc2ccncc2)cc1 as the compound, how does the “activity change, negative = inhibition” value read?
A: -24.2%

Q: With CCOC(=O)CCc1c(C)c2ccc(OCc3nn[nH]n3)c(C)c2oc1=O as the compound, how does the “activity change, negative = inhibition” value read?
A: -29.4%

Q: With Cc1ccc(-c2noc(CCC(=O)Nc3ccccc3N3CCN(C)CC3)n2)cc1 as the compound, how does the “activity change, negative = inhibition” value read?
A: 0.968%

Q: With CCOC(=O)Cc1csc(NC(=O)Nc2ccccc2)n1 as the compound, how does the Potency read?
A: 12.6 µM (active)

Q: How did the “activity change, negative = inhibition” value turn out when Cc1ccc(C(=O)Nc2ccc3c(c2)OCO3)cc1S(=O)(=O)N1CCCCC1 was run?
A: -16.5%

Q: CC(=O)c1c(C)[nH]c(C(=O)NCCCN2CCCC2)c1C was tested. Which “activity change, negative = inhibition” value did it give?
A: -0.766%

Q: With CCN(CC)S(=O)(=O)c1cc(C(=O)Nc2ccccn2)ccc1C as the compound, how does the Potency read?
A: 15.8 µM (active)

Q: For CCc1ccccc1N(CC(=O)N1CCN(c2ccccc2F)CC1)S(C)(=O)=O, which “activity change, negative = inhibition” value is on record?
A: 1.6%

Q: With CC(=O)N1CCC2(CCCN(Cc3ccc(C#N)cc3)C2)CC1 as the compound, how does the “activity change, negative = inhibition” value read?
A: 0.0675% [at 11.4 µM]

Q: How did the Potency turn out when CC(C)c1ccc(-c2nn[nH]n2)cc1 was run?
A: 15.8 µM (active)

Q: How did the “activity change, negative = inhibition” value turn out when O=S(=O)(N1CCOCC1)N1CCN(c2ccccc2F)CC1 was run?
A: 0.783%

Q: With CC(C)C(=O)Nc1cccc(C(=O)Nc2ccc3c(c2)OCO3)c1 as the compound, how does the Potency read?
A: 15.8 µM (active)

Q: Cc1ccc(-c2noc(-c3ccccc3C(=O)NCC3CCCO3)n2)cc1 (stereo unspecified) was tested. Which Potency did it give?
A: 12.6 µM (active)

Q: For CCCCn1c(CN2CCN(CCO)CC2)nc2ccccc21, which “activity change, negative = inhibition” value is on record?
A: 3.37%

Q: How did the “activity change, negative = inhibition” value turn out when O=C(Nc1cccnc1)c1ccc2c(c1)OCO2 was run?
A: -6.01%

Q: Cc1ccc(-c2noc(CCC(N)=O)n2)cc1 was tested. Which “activity change, negative = inhibition” value did it give?
A: -1.58%

Q: With O=C(c1csnn1)N1CCC[C@@]2(CCN(c3cccc(-c4ccccc4)c3)C2)C1 as the compound, how does the “activity change, negative = inhibition” value read?
A: 0.28% [at 11.4 µM]

Q: How did the “activity change, negative = inhibition” value turn out when Cc1cc(C(=O)COC(=O)CCCN2C(=O)c3ccccc3C2=O)c(C)n1C was run?
A: -25.1%

Q: Which “activity change, negative = inhibition” value does the source give for c1ccc(-n2ncc(-c3nn[nH]n3)n2)cc1 here?
A: -2.16%

Q: Which “activity change, negative = inhibition” value does the source give for COc1ccc(NC(=O)c2c(C)oc3c2CCCC3)cc1 here?
A: -2.79%

Q: For CCOC(=O)CSc1nnc(-c2ccncc2)o1, which “activity change, negative = inhibition” value is on record?
A: 2.7%

Q: For CN=C1SC(C(=O)O)CC(=O)N1C (stereo unspecified), which “activity change, negative = inhibition” value is on record?
A: 2.14%

Q: With Cc1cc2nc(-c3ccc(NC(=O)c4cccnc4)cc3)oc2cc1C as the compound, how does the Potency read?
A: 12.6 µM (active)

Q: With CCOc1ccc(N(CC(=O)NCc2ccc(OC)cc2)S(=O)(=O)c2c(C)noc2C)cc1 as the compound, how does the “activity change, negative = inhibition” value read?
A: 0.209%

Q: C=CCn1c(C)cc(C(=O)CN2C(=O)c3ccccc3C2=O)c1C was tested. Which Potency did it give?
A: 3.98 µM (active)

Q: With C=CCN(CC=C)C(=O)CN1C(=O)c2ccccc2C1=O as the compound, how does the “activity change, negative = inhibition” value read?
A: 0.175%

Q: Cc1ccc(OCC(O)CN2CCN(CC(O)COc3ccc(C)cc3Cl)CC2)c(Cl)c1 (stereo unspecified) was tested. Which “activity change, negative = inhibition” value did it give?
A: 1.51%

Q: With Cc1nc2ccccc2c2oc(C(=O)NCC3CCCO3)cc12 (stereo unspecified) as the compound, how does the “activity change, negative = inhibition” value read?
A: -0.52%

Q: Which “activity change, negative = inhibition” value does the source give for COc1ccc(N2CCN(C(=O)CSc3nc4cc(OC)c(OC)cc4cc3C#N)CC2)cc1 here?
A: -1.56%

Q: With O=C(COc1ccc2oc3c(c2c1)CCCC3)Nc1ccccn1 as the compound, how does the “activity change, negative = inhibition” value read?
A: -13%

Q: How did the “activity change, negative = inhibition” value turn out when N#Cc1c2c(c(-c3ccccc3)[nH]c1=O)CCCC2 was run?
A: 1.63% [at 25.5 µM]

Q: Which “activity change, negative = inhibition” value does the source give for CCOc1cccc(C(=O)Nc2cccnc2)c1 here?
A: 1.45%

Q: For COc1ccc2nc(N3CCCC(O)C3)c(C#N)cc2c1 (stereo unspecified), which Potency is on record?
A: 12.6 µM (active)

Q: For Cc1ccc(OCC(=O)Nc2ccc(-c3nc4ncccc4o3)cc2)cc1, which “activity change, negative = inhibition” value is on record?
A: -5.29%

Q: How did the “activity change, negative = inhibition” value turn out when COc1ccc2occ(C(=O)c3ccc(N=C(C)N(C)C)cc3)c2c1 was run?
A: -12.2%

Q: With CCc1ccc(-c2nnn(Cc3nn[nH]n3)n2)cc1 as the compound, how does the “activity change, negative = inhibition” value read?
A: -3.49%

Q: Which “activity change, negative = inhibition” value does the source give for O=C(NCc1ccco1)c1sc2cccc(F)c2c1Cl here?
A: -3.25%

Q: For CCCn1c(=O)c2[nH]c(-c3ccc(OCC(=O)NCCN)cc3)nc2n(CCC)c1=O, which “activity change, negative = inhibition” value is on record?
A: 2.64%

Q: Which “activity change, negative = inhibition” value does the source give for CCCOC(=O)c1[nH]c2c(c1C)C(=O)CC(c1cc(OC)c(OC)c(OC)c1)C2 (stereo unspecified) here?
A: 0.417%

Q: For CC1=C(C(=O)OCc2ccccc2)C(c2ccco2)n2ncnc2N1 (stereo unspecified), which “activity change, negative = inhibition” value is on record?
A: 1.06%

Q: For CCN(CC)S(=O)(=O)c1cccc(C(=O)Nc2ccccc2)c1, which “activity change, negative = inhibition” value is on record?
A: -6.08%

Q: For CCNC(=O)CCc1nc(-c2ccc(C(C)(C)C)cc2)no1, which Potency is on record?
A: 5.01 µM (active)

Q: With O=C(c1ccncc1)N1CCC2(CCCN(C(c3ccccc3)c3ccccc3)C2)CC1 as the compound, how does the activity change, negative = inhibition read?
A: -0.104% [at 11.4 µM]

Q: For CNC(=O)NCCN1CCCC1=O, which “activity change, negative = inhibition” value is on record?
A: 2.71%

Q: Which “activity change, negative = inhibition” value does the source give for COC(=O)COc1ccc2oc(=O)cc(C)c2c1 here?
A: 0.108%

Q: For Cc1ccc(F)cc1NC(=O)c1ccc2c(c1)OCO2, which “activity change, negative = inhibition” value is on record?
A: 0.628%

Q: For COc1cc2c(cc1OC)C(c1ccncc1)CC(=O)N2 (stereo unspecified), which “activity change, negative = inhibition” value is on record?
A: 0.391%

Q: With C[C@H](CCC(=O)NCC(=O)O)[C@H]1CC[C@H]2[C@H]3[C@@H](C[C@@H](O)[C@]12C)[C@]1(C)CC[C@H](O)C[C@@H]1C[C@@H]3O as the compound, how does the “activity change, negative = inhibition” value read?
A: 0.706% [at 25.5 µM]

Q: How did the “activity change, negative = inhibition” value turn out when Cc1ccc(C(=O)NCC2CCCO2)o1 (stereo unspecified) was run?
A: 1.19%

Q: With COc1ccc(-c2nc3n(c2Br)CCC3)cc1 as the compound, how does the Potency read?
A: 12.6 µM (active)

Q: How did the “activity change, negative = inhibition” value turn out when Cn1c(NC(=O)c2ccc3c(c2)OCO3)cc(=O)n(C)c1=O was run?
A: 1.02%

Q: With COc1ccc(NC(=O)c2ccc(OC)cc2)cc1 as the compound, how does the Potency read?
A: 2 µM (active)

Q: For Cc1onc(-c2ccccc2)c1C(=O)N1CCOCC1, which “activity change, negative = inhibition” value is on record?
A: 0.0698%

Q: How did the “activity change, negative = inhibition” value turn out when O=C(CCN1C(=O)c2ccncc2C1=O)Nc1ccc2c(c1)OCCO2 was run?
A: -1.7%

Q: How did the “activity change, negative = inhibition” value turn out when FC(F)Oc1ccccc1C1CC(c2ccc(Br)s2)Nc2ncnn21 (stereo unspecified) was run?
A: -0.115%

Q: For CCOc1ccc(NC(=O)CSc2nc3c(c(=O)n2-c2ccccc2OC)SCC3)cc1, which “activity change, negative = inhibition” value is on record?
A: 2.17%

Q: How did the Potency turn out when COc1ccc(C(=O)Nc2ccc3c(c2)OCO3)cc1OC was run?
A: 12.6 µM (active)

Q: With CCOC(=O)CSc1nnc(-c2cccc(Br)c2)o1 as the compound, how does the “activity change, negative = inhibition” value read?
A: 0.795%

Q: Which “activity change, negative = inhibition” value does the source give for CCCOC(=O)C1=C(C)NC2=C(C(=O)C(C(=O)OC)C(C)C2)C1c1ccc(N(C)C)cc1 (stereo unspecified) here?
A: 3.23%

Q: With N[C@H](C(=O)O)c1ccc(C(=O)O)c(O)c1 as the compound, how does the “activity change, negative = inhibition” value read?
A: 0.32%

Q: With CCOC(=O)c1cc(NC(=O)c2cccnc2)cc(C(=O)OCC)c1 as the compound, how does the “activity change, negative = inhibition” value read?
A: -0.799%

Q: How did the “activity change, negative = inhibition” value turn out when CCCN1C2=C(C(=O)CCC2)C(c2ccc(O)c(Br)c2)C2=C1CCCC2=O was run?
A: -0.424%

Q: CCCOc1ccc(/C(O)=C2/C(=O)C(=O)N(CCN(C)C)C2c2ccc(OC)c(OC)c2)cc1 (stereo unspecified) was tested. Which “activity change, negative = inhibition” value did it give?
A: 2.31% [at 25.5 µM]

Q: With CCOc1ccc2nc(N3CCCN(C(=O)Nc4ccccc4C)CC3)c(C#N)cc2c1 as the compound, how does the “activity change, negative = inhibition” value read?
A: -4.69%

Q: For c1ccc(CNc2ncncc2-c2cccnc2)cc1, which activity change, negative = inhibition is on record?
A: -1.06% [at 2.29 µM]

Q: With Cc1noc(C)c1C(=O)Nc1ccccn1 as the compound, how does the “activity change, negative = inhibition” value read?
A: 0.167%

Q: With Cn1c(=O)n(C)c2cc(C(=O)Nc3ccc4c(c3)OCO4)ccc21 as the compound, how does the “activity change, negative = inhibition” value read?
A: -24.6%

Q: CN(C(=O)c1ccccn1)c1nnc(-c2ccccn2)s1 was tested. Which Potency did it give?
A: 10 µM (active)

Q: Which activity change, negative = inhibition does the source give for CCOC(=O)CCc1c(C)c(C#N)c2[nH]c3ccccc3n2c1=O here?
A: -1.12% [at 25.5 µM]
